Results published in PubChem BioAssay (Tox21).
Values joined by “and” are separate entries in the source; they are usually repeats but may differ in a detail not shown here. Equal values may be shown once. Results filed as inconclusive are left out. A call without a number means that no potency is given here. The source holds several records for some structures; these can differ, active in one and inactive in another. Active and inactive are the calls of the source. The call rests on the fitted dose curve; in most records, active means well fitted curve in the direction sought with a large enough effect in the repeat runs; inconclusive means weak or mixed curves; inactive means no such curve, though single readings can be large; an effect the other way counts as inactive or inconclusive.

What was measured:
[1] = biological target: Nuclear receptor subfamily 1 group I member 2 (Rattus norvegicus) (UniProt Q9R1A7); assay: Rat pregnane X receptor (rPXR) activation by small molecules, qHTS assay (AID 1346983); settings: rPXR luciferase reporter cells, One-Glo luminescence, 24 h; max activation: stronger effect = higher value; further: nearly all actives have a fitted effect of over 20% in size
Sequence of Nuclear receptor subfamily 1 group I member 2 (Rattus norvegicus) (Q9R1A7 whole entry, looked up): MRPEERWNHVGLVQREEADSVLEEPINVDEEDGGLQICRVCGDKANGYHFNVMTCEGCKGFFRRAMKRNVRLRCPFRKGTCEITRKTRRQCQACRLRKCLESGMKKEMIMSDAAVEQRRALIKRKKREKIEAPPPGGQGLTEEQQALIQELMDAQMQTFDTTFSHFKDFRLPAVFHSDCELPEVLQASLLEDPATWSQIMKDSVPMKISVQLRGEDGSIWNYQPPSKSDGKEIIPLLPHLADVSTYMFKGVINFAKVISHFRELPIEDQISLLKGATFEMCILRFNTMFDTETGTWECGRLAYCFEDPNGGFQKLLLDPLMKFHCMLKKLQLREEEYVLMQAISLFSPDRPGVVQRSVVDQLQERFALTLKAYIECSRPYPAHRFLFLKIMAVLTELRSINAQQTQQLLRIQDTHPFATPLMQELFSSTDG
Outline: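 Cell-based rPXR activation assay: rPXR cells, 2,000 per well, rested 5hr at 37 C, then exposed to compounds in DMSO for 24 hr at 37 C. Luciferase activity read by One-Glo luminescence after 30 min at room temperature.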

[2] = biological target: Nuclear receptor subfamily 1 group I member 2 (Homo sapiens) (UniProt O75469); assay: CYP3A4 induction through human pregnane X receptor (PXR) by small molecules, qHTS assay (AID 1346984); settings: DPX-2 HepG2 PXR, CYP3A4-luciferin luminescence, 24 h; series mostly up to 46.1 µM; further: nearly all actives have a fitted effect of over 40% in size; further: potency means the concentration at half of the fitted maximal effect
Outline: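 HepG2-derived DPX-2 line carrying PXR plus a CYP3A4-promoter luciferase reporter; cells plated 5 hr, compound-exposed 24 hr at 37C. CYP3A4 activity probed with 3uM (final) Luciferin-IPA for 3hr, then luciferase read after One-Glo.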

[3] = biological target: Nuclear receptor subfamily 1 group I member 2 (Homo sapiens) (UniProt O75469); assay: Human pregnane X receptor (PXR) activation by small molecules, qHTS assay (AID 1346985); settings: DPX-2 HepG2 CYP3A4-luciferase, 24 h; series mostly up to 38.3 µM; further: nearly all actives have a fitted effect of over 40% in size; further: potency means the concentration at half of the fitted maximal effect
Outline: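 DPX-2 cells (HepG2 co-transfected with a PXR response element and a CYP3A4-promoter luciferase construct) were seeded at 2,000 per well, rested 5 hr at 37C, then exposed to DMSO-dissolved compounds for 24 hr. Activation was read as luciferase luminescence.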

| Structure (SMILES) | max activation [1] | Potency [2] | Potency [3] |
| --- | --- | --- | --- |
| CO/N=C(\C(=O)N[C@@H]1C(=O)N2C(C(=O)[O-])=C(C[n+]3ccc(N)n3CCO)CS[C@H]12)c1csc(N)n1 | -1.9% (inactive) | inactive | inactive |
| Cc1cnc(C(=O)O)c[n+]1[O-] | -2.61% (inactive) and 6.98% (inactive) and -0.594% (inactive) | inactive | inactive |
| N[C@H](C(=O)O)[C@@H]1CC(Cl)=NO1 | -12.5% (inactive) | inactive | inactive |
| CNCC(=O)N[C@@H](CCCN=C(N)N)C(=O)N[C@H](C(=O)N[C@@H](Cc1ccc(O)cc1)C(=O)N[C@H](C(=O)N[C@@H](Cc1cnc[nH]1)C(=O)N1CCC[C@H]1C(=O)N[C@@H](C)C(=O)O)C(C)C)C(C)C | -0.307% (inactive) | inactive | inactive |
| N=C(N)c1ccc(/C=C/c2ccc(C(=N)N)cc2O)cc1 | -1.55% (inactive) | inactive | inactive |
| C[N+]1(CCCCC[N+]2(C)CCCC2)CCCC1 | -2.61% (inactive) | inactive | inactive |
| CC1(C)S[C@@H]2[C@H](NC(=O)[C@H](N)c3ccc(O)cc3)C(=O)N2[C@H]1C(=O)O | -0.49% (inactive) | inactive | inactive |
| Cc1cn([C@H]2C[C@H](O)[C@@H](CO)O2)c(=O)[nH]c1=O | -1.3% (inactive) | inactive | inactive |
| C=CC[N+]1([C@H]2C[C@H]3[C@@H]4CC[C@H]5C[C@H](O)[C@@H](N6CCOCC6)C[C@]5(C)[C@H]4CC[C@]3(C)[C@H]2OC(C)=O)CCCC1 | -2.81% (inactive) | inactive | inactive |
| CC(=NCc1ccccc1)c1ccccc1O | -4.51% (inactive) | inactive | inactive |
| Cc1c(N)nc([C@H](CC(N)=O)NC[C@H](N)C(N)=O)nc1C(=O)N[C@H](C(=O)N[C@H](C)[C@@H](O)[C@H](C)C(=O)N[C@H](C(=O)NCCc1nc(-c2nc(C(=O)NCCCCN=C(N)N)cs2)cs1)[C@@H](C)O)[C@@H](O[C@@H]1O[C@@H](CO)[C@@H](O)[C@H](O)[C@@H]1O[C@H]1O[C@H](CO)[C@@H](O)[C@H](OC(N)=O)[C@@H]1O)c1cnc[nH]1 | -0.9% (inactive) | inactive | inactive |
| CS(=O)(=O)c1ccc([C@@H](O)[C@@H](COC(=O)CN)NC(=O)C(Cl)Cl)cc1 | -5.77% (inactive) | inactive | inactive |
| NC(=O)C1c2ccccc2CCc2ccccc21 | -2.21% (inactive) | inactive | inactive |
| CC(C)(O/N=C(\C(=O)N[C@@H]1C(=O)N2C(C(=O)[O-])=C(C[n+]3ccccc3)CS[C@H]12)c1csc(N)n1)C(=O)O | 0.831% (inactive) | inactive | inactive |
| NCC(O)CC(=O)O (configuration not stated) | -2.62% (inactive) | inactive | inactive |
| CN=C(N)NCCC[C@H](N)C(=O)O | -7.28% (inactive) | inactive | inactive |
| C=C1C(=C/C=C2\CCC[C@]3(C)[C@@H]([C@H](C)CCCC(C)C)CC[C@@H]23)C[C@@H](O)C[C@@H]1O | -2.56% (inactive) | inactive | inactive |
| CCC(NC(C)C)C(O)c1ccc(O)c(O)c1 (configuration not stated) | -0.219% (inactive) | inactive | inactive |
| COc1ccc([C@@H]2CC(=O)c3c(O)cc(O[C@@H]4O[C@H](CO[C@@H]5O[C@@H](C)[C@H](O)[C@@H](O)[C@H]5O)[C@@H](O)[C@H](O)[C@H]4O)cc3O2)cc1O | -3.19% (inactive) | inactive | inactive |
| Cc1cc(N)c2ccccc2[n+]1CCCCCCCCCC[n+]1c(C)cc(N)c2ccccc21 | -11.7% (inactive) | inactive | inactive |
| C[N+](C)(C)CCOP(=O)(O)OP(=O)([O-])OC[C@H]1O[C@@H](n2ccc(N)nc2=O)[C@H](O)[C@@H]1O | -1.05% (inactive) | inactive | inactive |
| O=C(O)COc1ccccc1/C=N/NC(=O)c1ccncc1 | -3.2% (inactive) | inactive | inactive |
| COc1c(O)cc2c(c1O)[C@@H]1O[C@H](CO)[C@@H](O)[C@H](O)[C@H]1OC2=O | -0.0644% (inactive) | inactive | inactive |
| CC[C@H]1OC(=O)[C@H](C)C(=O)[C@H](C)[C@@H](O[C@@H]2O[C@H](C)C[C@H](N(C)C)[C@H]2O)[C@](C)(OC)C[C@@H](C)C(=O)[C@H](C)[C@H]2N(CCCCn3cnc(-c4cccnc4)c3)C(=O)O[C@]12C | 2.76% (inactive) | inactive and 501 nM (active) | inactive and 794 nM (active) |
